Reference: the supplement of paper PMC9254222
The full ranking holds about 1,100 compounds; the median of “Wnt reporter firefly/Renilla luciferase ratio relative to plate median” is about 1.1, and the highest 2% start at about 1.6. Shown is part of a subset that was picked to be rich in the highest values.

System: HEK293T (UBE3A T485A transfected, BAR Wnt reporter)
Assay: Wnt reporter firefly/Renilla luciferase ratio relative to plate median (fold (linear ratio)); higher = more Wnt/beta-catenin reporter activation
Settings: 24 h
In short: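 HEK293T cells were seeded at 4500 cells/well in white 384-well plates and grown in DMEM with 10% FBS at 37°C and 5% CO2. The cells were transfected using Fugene 6 with a BAR firefly luciferase Wnt reporter, TK-Renilla and an expression plasmid, and four hours later robots added the chemicals at 0.01–100 uM for 24 h before a Dual-Glo luciferase readout. Wnt activity was taken as the firefly/Renilla ratio and cell health as raw Renilla, each median-centred per plate. Values are averages of four biological replicates.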

| SMILES | Wnt reporter firefly/Renilla luciferase ratio (concentration: 0.01 uM) | Wnt reporter firefly/Renilla luciferase ratio (concentration: 0.1 uM) | Wnt reporter firefly/Renilla luciferase ratio (concentration: 1 uM) | Wnt reporter firefly/Renilla luciferase ratio (concentration: 10 uM) | Wnt reporter firefly/Renilla luciferase ratio (concentration: 100 uM) |
| --- | --- | --- | --- | --- | --- |
| N=C(Nc1ccccc1)Nc1ccccc1 [1,3-Diphenylguanidine] | – | 1.06 | 1.28 | 0.977 | 1.02 |
| N#CC(Br)(Br)C(N)=O [2,2-Dibromo-3-nitrilopropionamide] | – | 1.26 | 1.24 | 1.3 | 1.23 |
| COC(=CC(N)=O)C(C)C(C=Cc1csc(-c2csc(C(C)C=CC=CC(C)C)n2)n1)OC (centres undefined) [Myxothiazol] | 1.41 | 0.921 | 0.539 | 0.492 | – |
| COP(=O)(OC)OC=C(Cl)Cl [Dichlorvos] | 1.2 | 1.67 | 1.4 | 1.34 | 1.21 |
| N#Cc1c[nH]cc1-c1cccc2c1OC(F)(F)O2 [Fludioxonil] | 0.759 | 0.842 | 0.847 | 1.04 | 0.858 |
| CON(C)C(=O)Nc1ccc(Cl)c(Cl)c1 [Linuron] | 1.1 | 0.829 | 1.11 | 1.17 | 0.524 |
| CCOP(=O)(NC(C)C)Oc1ccc(SC)c(C)c1 (centres undefined) [Fenamiphos] | 0.946 | 0.758 | 0.93 | 0.83 | 0.243 |
| NC(=O)[O-].[NH4+] [Ammonium carbamate] | – | 0.817 | 0.94 | 0.934 | 1.31 |
| CCOP(=O)(SC(C)CC)N1CCSC1=O (centres undefined) [Fosthiazate] | 0.839 | 0.761 | 0.922 | 1.5 | 0.772 |
| N#CC(Br)Br [Dibromoacetonitrile] | – | 1.15 | 1.01 | 1.17 | 1.19 |
| CN(C)C(=S)[S-].[Na+] [Sodium dimethyldithiocarbamate] | – | 1.22 | 0.816 | 0.751 | 0.926 |
| Cc1cccc([N+](=O)[O-])c1C [1,2-Dimethyl-3-nitrobenzene] | – | 0.993 | 0.898 | 0.848 | 1.57 |
| OC(c1ccc(Cl)cc1)(c1ccc(Cl)cc1)C(Cl)(Cl)Cl [Dicofol] | 1.23 | 1.37 | 1.17 | 1.3 | 1.06 |
| CCCN(CCOc1c(Cl)cc(Cl)cc1Cl)C(=O)n1ccnc1 [Prochloraz] | 1.14 | 1.15 | 0.904 | 1.05 | 0.247 |
| Cc1cc(-c2ccc(N)c(C)c2)ccc1N [3,3'-Dimethylbenzidine] | – | 1.15 | 0.925 | 0.831 | 0.556 |
| Nc1cc2c3c(c1)C(c1ccccc1)=N[C@@H](NC(=O)c1cccnc1)C(=O)N3CC2 | – | 1.19 | 0.977 | 1.24 | 0.802 |

| SMILES | Wnt reporter firefly/Renilla luciferase ratio (concentration: 0.01 uM) | Wnt reporter firefly/Renilla luciferase ratio (concentration: 0.1 uM) | Wnt reporter firefly/Renilla luciferase ratio (concentration: 1 uM) | Wnt reporter firefly/Renilla luciferase ratio (concentration: 10 uM) | Wnt reporter firefly/Renilla luciferase ratio (concentration: 100 uM) |
| --- | --- | --- | --- | --- | --- |
| ClC1=C(Cl)[C@]2(Cl)[C@H]3[C@H]([C@@H]4C=C[C@H]3C4)[C@@]1(Cl)C2(Cl)Cl [Aldrin] | – | 1.2 | 0.895 | 1.15 | 1.43 |
| NC1=NC(O)C2C3OC4(O)OC(C(O)C2(N1)C4O)C3(O)CO (centres undefined) [Tetrodotoxin (TTX)] | 1.05 | 1.12 | 1.09 | 1.06 | 1.8 |
| Clc1ccccc1-c1nnc(-c2ccccc2Cl)nn1 [Clofentezine] | 1.31 | 1.25 | 0.999 | 1.19 | 1.59 |
| ClC1=C(Cl)C2(Cl)C3C(Cl)C=CC3C1(Cl)C2(Cl)Cl (centres undefined) [Heptachlor] | – | 0.972 | 1.07 | 1.17 | 1.24 |
| COC(=O)c1ccccc1C(=O)OC [Dimethyl phthalate] | 1.03 | 1.21 | 1.21 | 1.2 | 1.42 |
| CN1COCN(Cc2cnc(Cl)s2)C1=N[N+](=O)[O-] [Thiamethoxam] | 1.14 | 1.19 | 1.01 | 0.971 | 1.2 |
| COc1ccc(C(c2ccc(OC)cc2)C(Cl)(Cl)Cl)cc1 [Methoxychlor] | 0.858 | 1.13 | 1.12 | 1.25 | 1.04 |
| c1ccc(C2CO2)cc1 (centres undefined) [Styrene oxide] | – | 1.23 | 0.89 | 1.19 | 1.71 |
| COc1cccc(NCC(F)Cn2c3ccc(Br)cc3c3cc(Br)ccc32)c1 (centres undefined) | 0.859 | 1.11 | 1.28 | 0.896 | 1.01 |
| Oc1c(Cl)cc(Cl)cc1Cl [2,4,6-Trichlorophenol] | – | 0.821 | 1.09 | 1.37 | 0.524 |
| Clc1ccc(C(c2ccc(Cl)cc2)C(Cl)Cl)cc1 | – | 0.983 | 0.999 | 0.984 | 1.16 |
| CCOP(=S)(OCC)Oc1cc(C)nc(C(C)C)n1 [Diazinon] | 0.789 | 0.815 | 1.01 | 1.25 | 1.14 |
| O=C(O)CNCP(=O)(O)O [Glyphosate] | 1.29 | 1.38 | 1.39 | 1.04 | 1.75 |
| CS/C(C)=N/OC(=O)N(C)SN(C)C(=O)O/N=C(\C)SC [Thiodicarb] | 1.53 | 1.86 | 1.6 | 1.15 | – |
| CCCCC(C#N)(Cn1cncn1)c1ccc(Cl)cc1 (centres undefined) [Myclobutanil] | 0.908 | 1 | 0.933 | 1.09 | 0.269 |
| CCCCCOC(=O)c1ccccc1C(=O)OCCCCC [Dipentyl phthalate] | – | 1.06 | 1.36 | 1.14 | 1.15 |
